# Results from the supplement of paper PMC6555819.
# Experiments:
# Assay in all cases: PBM binding z-score (relative to random genomic background probes); higher = stronger binding; sequences stand for … in GC…GCGATTGACAGCGTAGAATGAAGG
# [1] = tested on: RARb homodimer (NR concentration 270 nM)
# Method in brief: (§1)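 Ligand-free nuclear receptor dimers were bound for 1 h to custom Agilent 4×180K protein-binding microarrays. Detection used antibodies against each partner (one per run). Binding z-scores rest on regression-normalized fluorescence, with random background probes as the reference.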
# [2] = tested on: RARg:RXRa (NR concentration 270 nM, RXRa partner concentration 90 nM)
# Method in brief: as §1
# [3] = tested on: RARg homodimer (NR concentration 270 nM)
# Method in brief: as §1
# [4] = tested on: RXRa DBDmut IVT, anti-RXR (DBD mutation: RXRa K156A/R161A, NR concentration 90 nM)
# Method in brief: as §1
# [5] = tested on: RXRa homodimer (NR concentration 180 nM)
# Method in brief: as §1
# [6] = tested on: THRa:RXRa (NR concentration 90 nM, RXRa partner concentration 90 nM)
# Method in brief: as §1
# [7] = tested on: THRa homodimer (NR concentration 90 nM)
# Method in brief: as §1
# [8] = tested on: VDR homodimer (NR concentration 270 nM)
# Method in brief: as §1
Sequence,PBM binding z-score [1],PBM binding z-score [2],PBM binding z-score [3],PBM binding z-score [4],PBM binding z-score [5],PBM binding z-score [6],PBM binding z-score [7],PBM binding z-score [8]
CCATGTAGGTTAAGGGGGTCATTCAGTTTGAAAG,4.05,5.03,3.85,2.37,5.74,3.87,2.67,6.01
CGAACTAGGTCAGAGGACAGTGAAAGGCGACGTA,2.41,2.82,3.91,0.547,1.54,1.76,0.433,-7.91e-05
AGAATGGGGTTAAGATCAGGGAAACAGAATACAT,1.9,2.99,1.4,1.99,4.56,3.23,1.67,1.27
CGAAGTAGGTCAAAGGACAGTGAAAGGCGACGTA,3.05,4.15,4.75,1.19,3.67,2.1,-0.0786,0.382
CGAACTAGGTCAGAACAGGACAGTTAAGGATGAT,2.09,2.45,3.49,0.671,1.3,3.48,0.637,0.142
TCGAGTAGGTTACGGGGGCTTTCAGGGATGAAGA,1.29,1.96,1.19,1.17,1.69,2.43,0.921,0.544
CCTTACGGGTCAAGGTTATATCACGGGTGGTACG,3.52,4.98,4.79,0.822,5.52,3.11,0.96,1.54
CCTCGGAGGACAGAAGGTCAGATCTGTCCGCTTT,3.49,3.26,3.53,0.421,2.01,2.25,0.0201,0.21
AGTCAAAGTTCTTCTAGGTAACGTAAGATATGCT,0.172,0.404,0.586,1.41,-0.133,1.71,0.292,0.746
AGTCAAAGTTCAGGACGAGATAACGTAAAGCACG,2.69,3.84,4.59,2.82,2.8,1.76,0.431,1.95
CCGAGTAGGTTACCAGGGGGCATTCAGTGCGAAT,2.4,2.93,2.52,0.717,2.06,3.68,0.758,3.64
TCGAGTAGATTACGGGGGCATTCAGGGATGAAGA,1.26,1.41,0.834,1.65,1.35,3.66,0.874,3.02
CTATGTAGGTTGAGGGGGTCATTCAGTTTGAAAG,3.8,5.4,4.34,2.5,5.59,4.05,3.08,6.14
CGAACTAGGTCAAAGGACAGTGATAGGCGACGTA,3.06,3.97,4.98,1.56,3.26,2.56,0.594,0.324
CGAACTCGGTCAAAGGACAGTGAAAGGCGACGTA,1.9,2.15,2.76,0.447,0.907,0.713,-0.276,-0.121
AATACAGGGTCGCTAGGCCAGAGTAGGTACGAAT,0.921,1.37,1.37,0.47,1.52,1.09,0.0627,0.727
GCTGCTAGGTCAGGTTGGTCAGCTAACGGGTACG,2.53,2.7,3.45,0.582,0.927,1.84,0.48,0.466
ATATGTAGGTTACGGTCATTCAGAAAGTAGGGAA,2.42,2.34,2.47,0.852,1.64,2.08,0.831,0.93
TTACCAAAGTGAAAGGTCGTTGATGCACGCCTTG,1.87,1.64,1.01,0.293,2.65,1.34,-0.34,1.41
CCGAGTAGGTTACGAGCGGGCATTCAGTGCGAAT,0.628,0.683,0.688,0.309,0.313,1.23,-0.803,-0.206
CGATCTAGGTCAAAGGACAGTGAAAGGCGACGTA,2.74,3.63,4.58,1.7,2.76,2.62,0.472,0.297
CTATGTAGGTTAAGGGGGTAATTCAGTTTGAAAG,1.84,2.06,1.59,1.27,1.95,2.44,1.35,1.41
CGAACTAGGTCACCAAGACAGTGAAGAGGTTGGA,3.11,4.04,4.97,1.29,3.06,2.74,1.28,0.496
CCTACTGGGCCAAAACGGTCATTGATGCCGATAA,1.39,0.276,0.635,-0.682,-0.274,-0.206,-0.538,-0.184
CGTCCAAGGTCAAAGGTCAGCGAAGAGATGACGG,5.39,8.99,8.41,3.72,10.4,5.06,2.63,3.77
CAATCTAGGTCAAAGGTCAAAGTCGAGCCAACCA,5.31,8.93,7.21,2.92,10.3,4.99,2.3,2.73
TCTGCTAGGTCAGTTGGGCAGCTAACGAGCTGCC,1.91,2.37,3.42,0.193,0.493,1.12,-0.349,-0.821
ATCGAAAGGTCGTGACGTGAGTATACAGAAAGGC,2.18,4.37,3.53,0.904,4.94,2.15,-0.269,0.662
